Reference: PubChem BioAssay AID2781 (National Center for Advancing Translational Sciences (NCATS), 2010)
Calls of active or inactive are those of the source.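 Rule for the calls: active = compound whose NMR saturation transfer difference test with menin is positive, showing direct binding to the protein; inactive = the rest.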

molecular target: Menin (Homo sapiens) (UniProt O00255); assay: Confirmation of Inhibitors Targeting the Menin-MLL Interaction in MLL Related Leukemias: NMR spectroscopy to verify direct binding of compounds to menin; settings: purified menin, NMR STD binding, 100 uM
Sequence (O00255 whole entry, looked up, the tested form may be a part): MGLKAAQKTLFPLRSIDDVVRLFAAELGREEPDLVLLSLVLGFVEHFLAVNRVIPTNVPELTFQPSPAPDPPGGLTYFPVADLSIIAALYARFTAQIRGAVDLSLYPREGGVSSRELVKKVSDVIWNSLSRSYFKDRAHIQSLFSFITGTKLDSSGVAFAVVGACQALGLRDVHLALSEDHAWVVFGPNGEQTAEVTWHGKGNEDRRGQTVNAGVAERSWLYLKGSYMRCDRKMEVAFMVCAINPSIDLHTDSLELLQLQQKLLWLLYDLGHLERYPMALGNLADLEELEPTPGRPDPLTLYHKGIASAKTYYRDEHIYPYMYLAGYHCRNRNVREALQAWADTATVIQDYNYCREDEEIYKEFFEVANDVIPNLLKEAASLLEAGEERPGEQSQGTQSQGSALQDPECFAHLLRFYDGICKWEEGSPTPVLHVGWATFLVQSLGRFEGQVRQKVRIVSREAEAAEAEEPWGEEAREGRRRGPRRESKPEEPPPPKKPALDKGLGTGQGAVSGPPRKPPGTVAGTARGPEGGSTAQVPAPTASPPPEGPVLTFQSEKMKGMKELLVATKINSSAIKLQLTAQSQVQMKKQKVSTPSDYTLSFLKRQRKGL
Text: qHTS Assay for Inhibitors Targeting the Menin-MLL Interaction in MLL Related Leukemias NIH Chemical Genomics Center [NCGC] NIH Molecular Libraries Probe Centers Network [MLPCN] MLPCN Grant: MH084875-01A1 Assay Submitter (PI): Jolanta Grembecka, Tomasz Cierpicki, University of Virginia Translocations of the MLL (Mixed Lineage Leukemia) gene are frequently found in human leukemias affecting both children and adults. Fusion of MLL to one of more than 60 genes results in generation of oncogenic proteins upregulating Hox genes, which are vital to blood cell development. Patients harboring fusion of the MLL gene suffer from aggressive leukemias and respond poorly to available therapies. All of the oncogenic fusion proteins have a preserved N-terminal fragment of MLL that has been identified to interact with menin. It has been recently discovered that association with menin is critical to the leukemogenic activity of the MLL fusion oncoproteins. Selective targeting of the menin-MLL interaction could provide an attractive therapeutic approach to develop novel drugs for MLL-related leukemias. Small molecules blocking the menin-MLL interaction should reverse the oncogenic potential of MLL fusion proteins. We have developed and optimized a fluorescence polarization-based assay for the identification of Menin-MLL inhibitors. The assay was run employing two different MLL-derived peptides. The present assay uses a 12 amino acid peptide labeled with fluorescein at its N-terminus. This peptide consists of the menin high affinity binding motif from MLL and is potently bound by menin. Another peptide with a mutated sequence, labeled with Texas Red, was used in parallel as a less stringent screen for inhibitors. The present assay was developed to confirm hits from this primary screen, examining saturation transfer differences in NMR spectra upon incubation of the menin protein with compound.
The Menin protein, the MLL-wild type (w.t.) derived peptide (N-terminal 12 amino acids), the MLL-derived peptide labeled with Texas Red and the MLL-w.t. peptide labeled with Fluorescein were kindly supplied by laboratory of Dr. Jolanta Grembecka, University of Virginia. All protein and peptide solutions were stored in single use aliquots at -80C. The Buffer components for all assays were purchased from Sigma-Aldrich (St. Louis, MO) and Invitrogen (Carlsbad, CA). Assay Reagents: 1. Menin protein 2. MLL w.t. 3. NMR buffer: 50mM phosphate, 50mM NaCl, 1mM DTT, pH = 7.5 NMR protocol: 1. Prepare 450 uL of menin (2.5 uM) in complex with 100uM compound in NMR buffer and run STD (Saturation Transfer Difference) on NMR Bruker 600 MHz 2. Prepare 450 uL of menin (2.5 uM) in complex with 100 uM compound and 25uM of MLL w.t. in NMR buffer and run STD (Saturation Transfer Difference) on NMR Bruker 600 MHz

outcome, inactive:
CC(C)Sc1nc(N2CCOCC2)c2c3c(sc2n1)COC(C)(C)C3 inactive; negative
COc1ccc2[nH]c3c(C)c4ccncc4c(C)c3c2c1 inactive; negative
CCC(=O)Nc1ccc(-c2cc(-c3ccccc3)nc(-c3ccc(NC(=O)CC)cc3)n2)cc1 inactive; negative
CN(C)c1ccc(C2CC(=O)C=C(Nc3ccccc3N)C2)cc1 (stereo not given) inactive; negative
COc1ccccc1NS(=O)(=O)c1cc(N2Cc3ccccc3C2=N)ccc1N1CCOCC1 inactive; negative
CC1CCCCN1S(=O)(=O)c1ccc(C(=O)Nc2ccccc2-c2nc3ccccc3[nH]2)cc1 (stereo not given) inactive; negative
CS(=O)(=O)c1ccc2nc(NC(=O)Nc3cccc(Cl)c3)sc2c1 inactive; negative
CCc1oc2ccccc2c1C(=O)c1cc(Br)c(O)c(Br)c1 inactive; negative
COC(=O)[C@H](C)NC(=O)c1cc2c(cn1)[nH]c1ccccc12 inactive; negative
COc1ccccc1NS(=O)(=O)c1cc(NC(=O)Nc2cccc(C)c2)ccc1N1CCCCC1 inactive; negative
CC(c1ccccc1)c1nnc(NC(=O)Nc2ccccc2F)s1 (stereo not given) inactive; negative
O=C(Nc1nnc(-c2ccccc2SCc2ccccc2)s1)Nc1ccccc1F inactive; negative
Cc1ccc(-c2cc(C(=O)Nc3cc(C)ccc3O)no2)cc1 inactive; negative
NC(=NCCCCCCN=C(N)/N=C(\N)Nc1ccc(Cl)cc1)/N=C(\N)Nc1ccc(Cl)cc1 inactive; negative
Cc1cc2[nH]c3c(c[n+](C)c4ccccc34)c2cc1C inactive; negative
O=C(CS)Nc1ccc2ccccc2c1 inactive; negative
O=C1C(SCCO)=C(SCCO)C(=O)c2ccccc21 inactive; negative
COC(=O)c1ccccc1NC1=C/C(=N\S(=O)(=O)c2ccc(C(=O)O)cc2)c2ccccc2C1=O inactive; negative
NS(=O)(=O)c1ccc(NC(=O)c2ccc(-c3ccccc3)cc2)cc1 inactive; negative
O=C(O)CSc1cc(NS(=O)(=O)c2ccc(Br)cc2)c2ccccc2c1O inactive; negative
CCNc1ccccc1CP(=O)(c1ccccc1)c1ccccc1O (stereo not given) inactive; negative
CCc1ccc2c(c1)C(NC(C)=O)C(=O)N2CCN1CCOCC1 (stereo not given) inactive; negative
O=C(CSc1nc(O)cc(=O)n1-c1ccccc1)c1ccc(Br)cc1 inactive; negative
O=C(Nc1ccc(F)c(Cl)c1)c1cc(-c2ccco2)on1 inactive; negative
CCc1cc2c(N3CCN(C(=O)c4ccco4)CC3)ncnc2s1 inactive; negative
Oc1ccc(Nc2ncnc3c2oc2ccccc23)cc1 inactive; negative
O=C(O)c1ccccc1NS(=O)(=O)c1cccc(-n2sc3ccccc3c2=O)c1 inactive; negative
CCCC[n+]1c2ccccc2cc2ccccc21 inactive; negative
CCOC(=O)c1cnc2ccc(OC)cc2c1Nc1ccc(N2CCN(C)CC2)cc1 inactive; negative
CCOc1ccc2c(c1)C(NC(C)=O)C(=O)N2CCN1CCOCC1 (stereo not given) inactive; negative
O=C(Nc1cc(Br)ccc1O)c1cc(-c2ccco2)on1 inactive; negative

outcome, active:
COc1ccccc1C(=O)Nc1ccnn1C1CCN(CC2CC=CCC2)CC1 (stereo not given) active; positive
CCC(c1nnnn1Cc1ccc(F)cc1)N1CCN(C2CCCCC2)CC1 (stereo not given) active; positive
COc1ccc(Cn2nnnc2C(c2ccc3ncccc3c2)N2CCN(C3CCCCC3)CC2)cc1 (stereo not given) active; positive
O=C(C[N+]12CC[N+](CC(=O)c3ccc(F)cc3)(CC1)CC2)c1ccc(F)cc1 active; positive
O=C(CCC1CCCCC1)NCCN1C2=NC[C@H](Cc3ccc(O)cc3)N2C[C@H]1Cc1ccc(O)cc1 active; positive
Cc1sc2ncnc(NC3CCN(Cc4ccccc4)CC3)c2c1C active; positive
CCOC(=O)c1cnc2ccc(OCC)cc2c1N1CCN(C)CC1 active; positive
CCOc1cc(CNCCc2ccc(S(N)(=O)=O)cc2)ccc1OCc1ccccc1 active; positive
N#Cc1ccc(OCC(O)CN2CCN(C(c3ccccc3)c3ccccc3)CC2)cc1 (stereo not given) active; positive
